Among the data in PubChem BioAssay (NCI) are growth values, retold here.

About 83,000 compounds went through this panel and 20% of them were active in at least one assay; those are over-represented in the sample as a whole.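 48-hour exposure, single concentration, 96-well plates; percent growth endpoint where 0 means no net growth. Active: below 10.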 A number with no mark means an inactive call. Active and inactive are the calls of the source.

Some test systems named below: DU-145 prostate; K-562 leukemia; MALME-3M melanoma; MDA-MB-231 breast; RXF 393 renal; SF-268 CNS; SF-295 CNS; SF-539 CNS; UACC-257 melanoma; M14 melanoma; HCT-15 colon; HT29 colon; SNB-75 CNS; SNB-19 CNS; U251 CNS; PC-3 prostate; SK-MEL-5 melanoma; UACC-62 melanoma; LOX IMVI melanoma; SK-MEL-28 melanoma.
Assay in all cases: NCI-60 one-dose screen, 48 h (100 = growth as untreated, 0 = no growth, -100 = all killed)
What all share (settings): 10 µM unless noted

As for `C=C1NC(=O)C(C(C)CC)NC(=O)C2CSCC(NC(=O)CCC(=O)O)C(=O)NC(Cc3ccccc3)C(=O)NC(C)C(=O)NC(CC(C)CC)C(=O)NC(C(=O)NC(Cc3ccccc3)C(=O)N3CCCC3C(=O)N2)C(C)OC(=O)C(CO)NC(=O)C(C(O)COC)N(C)C(=O)C(C(C)C)NC(=O)C(CC(C)CC)NC1=O` (stereo not given), the growth is 9.63% [6 µM] (active) in the assay on DU-145 prostate; 9.39% [6 µM] (active) in the assay with K-562 leukemia; 55.3% [6 µM] in the assay on MALME-3M melanoma; 35.1% [6 µM] with MDA-MB-231 breast; 21.6% [6 µM] with RXF 393 renal; 25.5% [6 µM] in the assay on SF-268 CNS. Further, the growth in the assay with SF-295 CNS was 14.9% [6 µM]; in the assay on SF-539 CNS it was -6.71% [6 µM] (active); with UACC-257 melanoma, 30.1% [6 µM]; with M14 melanoma, 5.52% [6 µM] (active); with HCT-15 colon it was 15.8% [6 µM]; with HT29 colon it was 4.74% [6 µM] (active). Moreover, the growth in the assay on SNB-75 CNS was 11.4% [6 µM]; with SNB-19 CNS, 21.3% [6 µM]; in the assay on U251 CNS, 11.2% [6 µM]; in the assay with PC-3 prostate it was 22.1% [6 µM]; with SK-MEL-5 melanoma, -44.8% [6 µM] (active); with UACC-62 melanoma, 39.8% [6 µM]. Also, the growth in the assay with LOX IMVI melanoma is 15.1% [6 µM]; in the assay on SK-MEL-28 melanoma it was 60.2% [6 µM].

For the compound `COc1ccc(Nc2ncnc3c2sc2nc(C)cc(C)c23)cc1`, the growth in the assay with DU-145 prostate was 102%; with K-562 leukemia, 101%; with MALME-3M melanoma it was 94.5%; with MDA-MB-231 breast, 102%; in the assay on RXF 393 renal, 104%; with SF-268 CNS, 94.3%. The growth with SF-295 CNS was 112%; with SF-539 CNS, 94.6%; with UACC-257 melanoma, 93.2%; in the assay with M14 melanoma, 102%; in the assay on HCT-15 colon, 96%; in the assay with HT29 colon it was 105%. Further, the growth with SNB-75 CNS is 74.4%; in the assay with SNB-19 CNS, 99.2%; in the assay with U251 CNS it was 103%; in the assay with PC-3 prostate it was 92.7%; in the assay with SK-MEL-5 melanoma, 99.8%; in the assay with UACC-62 melanoma, 100%. Also, the results for the growth in the assay on LOX IMVI melanoma and in the assay with SK-MEL-28 melanoma were 96.7% and 105%, respectively.

Consider `COc1cc(C2CC(c3ccc(Cl)cc3)=NN2C=O)ccc1OS(=O)(=O)c1ccc(C)cc1` (stereo not given), for which the growth was 105% in the assay on DU-145 prostate; 82.1% with K-562 leukemia; 93.8% in the assay with MALME-3M melanoma; 92.5% with MDA-MB-231 breast; 97.2% with RXF 393 renal; 100% with SF-268 CNS. Besides, the growth in the assay with SF-295 CNS was 87.4%; in the assay on SF-539 CNS, 89.6%; in the assay with UACC-257 melanoma, 85.3%; in the assay on M14 melanoma, 84%; in the assay on HCT-15 colon, 89.7%; with HT29 colon, 99.3%. In addition, the growth is 91.5% in the assay on SNB-75 CNS; 86.7% with SNB-19 CNS; 91% with U251 CNS; 94.4% in the assay on PC-3 prostate; 86.3% in the assay on SK-MEL-5 melanoma; 78.6% with UACC-62 melanoma. Moreover, the growth in the assay on LOX IMVI melanoma was 97.2%; with SK-MEL-28 melanoma it was 103%.

As to `CCOC(CN1CCN(CC(C)C(=O)c2ccccc2)CC1)c1ccccc1` (stereo not given), the growth was 112% in the assay with DU-145 prostate; 115% with K-562 leukemia; 105% with MALME-3M melanoma; 95.5% with MDA-MB-231 breast; 99.5% in the assay on RXF 393 renal; 113% in the assay on SF-268 CNS. The growth is 92.6% in the assay with SF-295 CNS; 111% in the assay on SF-539 CNS; 93.2% with UACC-257 melanoma; 114% in the assay on M14 melanoma; 100% in the assay with HCT-15 colon; 108% with HT29 colon. Besides, the growth was 79% in the assay on SNB-75 CNS; 97.8% in the assay on SNB-19 CNS; 90.5% in the assay with U251 CNS; 93.6% in the assay on PC-3 prostate; 90.1% with SK-MEL-5 melanoma; 105% in the assay with UACC-62 melanoma. For the same compound, the growth with LOX IMVI melanoma was 101%; in the assay on SK-MEL-28 melanoma it was 98%.

Take `CNC(=O)c1cc(Oc2ccc(NC(=O)c3nc(S(C)(=O)=O)n(C)c3-c3ccc(F)cc3)cc2)ccn1`: the growth with DU-145 prostate was 56.9%; with K-562 leukemia it was 61%; in the assay with MALME-3M melanoma it was 77.5%; in the assay with MDA-MB-231 breast, 83%; with RXF 393 renal, 58.4%; in the assay on SF-268 CNS it was 70.4%. Besides, the growth with SF-295 CNS is 70.2%; in the assay with SF-539 CNS it was 85.6%; in the assay with UACC-257 melanoma it was 96.4%; in the assay on M14 melanoma, 50.4%; in the assay with HCT-15 colon, 57.8%; in the assay with HT29 colon, 71.9%. Also, the growth was 43% in the assay on SNB-75 CNS; 85% in the assay on SNB-19 CNS; 76.1% in the assay with U251 CNS; 64.1% with PC-3 prostate; 73.8% in the assay on SK-MEL-5 melanoma; 62% in the assay with UACC-62 melanoma. Further, the growth in the assay with LOX IMVI melanoma was 62.4%; with SK-MEL-28 melanoma, 95.7%.

In the case of `CC(C)NCCCCCNc1cc(O)cc2cccnc12`, the growth in the assay with DU-145 prostate is 93.2%; in the assay on K-562 leukemia it was 67.6%; in the assay with MALME-3M melanoma it was 23.8%; in the assay with MDA-MB-231 breast it was 26.6%; in the assay on RXF 393 renal, 74.7%; in the assay with SF-268 CNS, 89.2%. The growth in the assay on SF-295 CNS was 77.4%; with SF-539 CNS, 71.5%; in the assay with UACC-257 melanoma it was 111%; in the assay on M14 melanoma it was 88.2%; with HCT-15 colon it was 94.6%; in the assay on HT29 colon, 54.2%. Besides, the growth in the assay on SNB-75 CNS was 56.4%; in the assay on SNB-19 CNS it was 107%; in the assay with U251 CNS, 101%; with PC-3 prostate, 92.4%; in the assay with SK-MEL-5 melanoma, 88.2%; in the assay on UACC-62 melanoma, 94.5%. Besides, the growth in the assay on LOX IMVI melanoma is 72.2%; in the assay with SK-MEL-28 melanoma it was 91.6%.

For `COc1cc(C(=O)/C=C/c2cn(-c3ccccc3)nc2-c2cccc(Nc3ccnc4cc(Cl)ccc34)c2)cc(OC)c1OC`, the growth was 76.9% in the assay on DU-145 prostate; 59.5% with K-562 leukemia; 73% in the assay on MALME-3M melanoma; 62.9% with MDA-MB-231 breast; 86.7% in the assay on RXF 393 renal; 93.6% in the assay with SF-268 CNS. The growth in the assay with SF-295 CNS is 117%; in the assay with SF-539 CNS, 98%; in the assay on UACC-257 melanoma, 111%; in the assay on M14 melanoma it was 100%; with HCT-15 colon, 87.4%; in the assay with HT29 colon, 77.1%. The growth with SNB-75 CNS was 107%; in the assay with SNB-19 CNS, 116%; in the assay with U251 CNS, 88.1%; with PC-3 prostate it was 107%; with SK-MEL-5 melanoma, 71.4%; with UACC-62 melanoma it was 104%. Also, the growth with LOX IMVI melanoma was 71.5%; in the assay on SK-MEL-28 melanoma, 93.9%.
